Source: PubChem BioAssay (EPA / NIEHS)
Active and inactive are the calls of the source. How the source made its calls: active means hit-call score of the fitted dose curve at least 0.9, where 1 is the maximum; inactive means score below 0.9.

What was measured:
Conditions in all cases: mRNA level, 48 h; actives raise or lower the signal
[1] = read-out: Fatty acid synthase (Homo sapiens) (UniProt P49327); experiment: LTEA_HepaRG_FASN: Life Technologies and Expression Analysis (LTEA) Assay for Fatty Acid Synthase (FASN) using HepaRG (AID 2283448);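 on AC50: differentiated human HepaRG liver cells in serum-free induction medium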
Summary of the method: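 Transcript-level assay: HepaRG liver cells are treated for 48 h across an eight-point range topping at 100 uM, and FASN mRNA, normalized to three housekeeping genes, is compared with DMSO controls in both directions.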

[2] = read-out: Cyclin D2 (CCND2), CCND2 (gene 894); experiment: LTEA_HepaRG_CCND2: Life Technologies and Expression Analysis (LTEA) Assay for Cyclin D2 (CCND2) using HepaRG (AID 2283449);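 further: CCND2 transcript measured by TaqMan qRT-PCR and normalised to three housekeeping genes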
Summary of the method: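 Chemicals in 0.5% DMSO, eight half-log concentrations from 100 uM top, were applied in duplicate for 48 h to human HepaRG cells in serum-free induction medium. CCND2 mRNA by TaqMan qRT-PCR, normalised to ACTB/GAPDH/POLR2A; bidirectional fit versus DMSO.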

[3] = read-out: Cyclin Dependent Kinase Inhibitor 1A (CDKN1A), CDKN1A (gene 1026); experiment: LTEA_HepaRG_CDKN1A: Life Technologies and Expression Analysis (LTEA) Assay for Cyclin Dependent Kinase Inhibitor 1A (CDKN1A) using HepaRG (AID 2283450)
Summary of the method: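 Cryopreserved HepaRG cells were plated and cultured 48 h, then switched to serum-free induction medium. Chemicals (eight half-log concentrations, top 100 uM, 0.5% DMSO) were applied for 48 h. Lysates underwent qRT-PCR for CDKN1A with housekeeping normalization.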

[4] = read-out: Cyclin D1 (CCND1), CCND1 (gene 595); experiment: LTEA_HepaRG_CCND1: Life Technologies and Expression Analysis (LTEA) Assay for Cyclin D1 (CCND1) using HepaRG (AID 2283451);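 on AC50: differentiated human HepaRG liver cells in serum-free induction medium; TaqMan qRT-PCR transcript level normalised to ACTB GAPDH and POLR2A housekeeping genes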
Summary of the method: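 Human liver HepaRG line; 48 h dosing, 8 conc. ≤100 uM, 0.5% DMSO; TaqMan qRT-PCR mRNA, 3 housekeeping genes; bidirectional curve fit vs DMSO.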

[5] = read-out: catalase (CAT), CAT (gene 847); experiment: LTEA_HepaRG_CAT: Life Technologies and Expression Analysis (LTEA) Assay for catalase (CAT) using HepaRG (AID 2283452);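 on AC50: TaqMan qRT-PCR signal normalized to ACTB GAPDH and POLR2A housekeeping genes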
Summary of the method: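 HepaRG cells in serum-free induction medium, 0.5% DMSO vehicle, exposed 48 h in duplicate over 8 half-log concentrations from 100 uM. CAT mRNA measured by qRT-PCR, normalized to ACTB, GAPDH, POLR2A; bidirectional fit versus DMSO.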

[6] = read-out: flavin-containing dimethylaniline monooxygenases 3 (FMO3), FMO3 (gene 2328); experiment: LTEA_HepaRG_FMO3: Life Technologies and Expression Analysis (LTEA) Assay for flavin-containing dimethylaniline monooxygenases 3 (FMO3) using HepaRG (AID 2283453);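 on AC50: differentiated human HepaRG liver cells in serum-free induction medium; FMO3 transcript by TaqMan qRT-PCR normalized to ACTB GAPDH and POLR2A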
Summary of the method: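 HepaRG, 48 h exposure, 8-pt half-log series from 100 uM, 0.5% DMSO vehicle, duplicates; FMO3 transcript by Fluidigm TaqMan qRT-PCR, housekeeping-normalized; gain/loss fit vs DMSO.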

[7] = read-out: Cytochrome P450 (CYP1A1), CYP1A1 (gene 1543); experiment: LTEA_HepaRG_CYP1A1: Life Technologies and Expression Analysis (LTEA) Assay for Cytochrome P450 (CYP1A1) using HepaRG (AID 2283454)
Summary of the method: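 Induction of CYP1A1 mRNA in a human hepatic cell line was measured 48 h after dosing, with 1 mM phenobarbital as induction positive control and 0.5% DMSO vehicle as baseline for bidirectional curve fitting.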

[8] = read-out: CFLAR gene, CFLAR (gene 8837); experiment: LTEA_HepaRG_CFLAR: Life Technologies and Expression Analysis (LTEA) Assay for CFLAR gene using HepaRG (AID 2283455)
Summary of the method: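 Differentiated HepaRG cells in serum-free induction medium were exposed 48 h in duplicate to eight half-log concentrations up to 100 uM in 0.5% DMSO; mRNA measured by TaqMan qRT-PCR, normalized to ACTB, GAPDH, POLR2A; bidirectional fitting versus DMSO.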

[9] = read-out: Tumor necrosis factor receptor superfamily member 6 (Homo sapiens) (UniProt P25445); experiment: LTEA_HepaRG_FAS: Life Technologies and Expression Analysis (LTEA) Assay for Fas cell surface death receptor (FAS) using HepaRG (AID 2283447)
Summary of the method: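 Differentiated HepaRG cells in serum-free induction medium were exposed 48 h to 8 half-log concentrations up to 100 uM in 0.5% DMSO, in duplicate. FAS mRNA was measured by qRT-PCR normalised to ACTB, GAPDH and POLR2A; bidirectional fit versus DMSO.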

Measured: AC50

Fatty acid synthase (Homo sapiens), sequence (P49327 whole entry, looked up): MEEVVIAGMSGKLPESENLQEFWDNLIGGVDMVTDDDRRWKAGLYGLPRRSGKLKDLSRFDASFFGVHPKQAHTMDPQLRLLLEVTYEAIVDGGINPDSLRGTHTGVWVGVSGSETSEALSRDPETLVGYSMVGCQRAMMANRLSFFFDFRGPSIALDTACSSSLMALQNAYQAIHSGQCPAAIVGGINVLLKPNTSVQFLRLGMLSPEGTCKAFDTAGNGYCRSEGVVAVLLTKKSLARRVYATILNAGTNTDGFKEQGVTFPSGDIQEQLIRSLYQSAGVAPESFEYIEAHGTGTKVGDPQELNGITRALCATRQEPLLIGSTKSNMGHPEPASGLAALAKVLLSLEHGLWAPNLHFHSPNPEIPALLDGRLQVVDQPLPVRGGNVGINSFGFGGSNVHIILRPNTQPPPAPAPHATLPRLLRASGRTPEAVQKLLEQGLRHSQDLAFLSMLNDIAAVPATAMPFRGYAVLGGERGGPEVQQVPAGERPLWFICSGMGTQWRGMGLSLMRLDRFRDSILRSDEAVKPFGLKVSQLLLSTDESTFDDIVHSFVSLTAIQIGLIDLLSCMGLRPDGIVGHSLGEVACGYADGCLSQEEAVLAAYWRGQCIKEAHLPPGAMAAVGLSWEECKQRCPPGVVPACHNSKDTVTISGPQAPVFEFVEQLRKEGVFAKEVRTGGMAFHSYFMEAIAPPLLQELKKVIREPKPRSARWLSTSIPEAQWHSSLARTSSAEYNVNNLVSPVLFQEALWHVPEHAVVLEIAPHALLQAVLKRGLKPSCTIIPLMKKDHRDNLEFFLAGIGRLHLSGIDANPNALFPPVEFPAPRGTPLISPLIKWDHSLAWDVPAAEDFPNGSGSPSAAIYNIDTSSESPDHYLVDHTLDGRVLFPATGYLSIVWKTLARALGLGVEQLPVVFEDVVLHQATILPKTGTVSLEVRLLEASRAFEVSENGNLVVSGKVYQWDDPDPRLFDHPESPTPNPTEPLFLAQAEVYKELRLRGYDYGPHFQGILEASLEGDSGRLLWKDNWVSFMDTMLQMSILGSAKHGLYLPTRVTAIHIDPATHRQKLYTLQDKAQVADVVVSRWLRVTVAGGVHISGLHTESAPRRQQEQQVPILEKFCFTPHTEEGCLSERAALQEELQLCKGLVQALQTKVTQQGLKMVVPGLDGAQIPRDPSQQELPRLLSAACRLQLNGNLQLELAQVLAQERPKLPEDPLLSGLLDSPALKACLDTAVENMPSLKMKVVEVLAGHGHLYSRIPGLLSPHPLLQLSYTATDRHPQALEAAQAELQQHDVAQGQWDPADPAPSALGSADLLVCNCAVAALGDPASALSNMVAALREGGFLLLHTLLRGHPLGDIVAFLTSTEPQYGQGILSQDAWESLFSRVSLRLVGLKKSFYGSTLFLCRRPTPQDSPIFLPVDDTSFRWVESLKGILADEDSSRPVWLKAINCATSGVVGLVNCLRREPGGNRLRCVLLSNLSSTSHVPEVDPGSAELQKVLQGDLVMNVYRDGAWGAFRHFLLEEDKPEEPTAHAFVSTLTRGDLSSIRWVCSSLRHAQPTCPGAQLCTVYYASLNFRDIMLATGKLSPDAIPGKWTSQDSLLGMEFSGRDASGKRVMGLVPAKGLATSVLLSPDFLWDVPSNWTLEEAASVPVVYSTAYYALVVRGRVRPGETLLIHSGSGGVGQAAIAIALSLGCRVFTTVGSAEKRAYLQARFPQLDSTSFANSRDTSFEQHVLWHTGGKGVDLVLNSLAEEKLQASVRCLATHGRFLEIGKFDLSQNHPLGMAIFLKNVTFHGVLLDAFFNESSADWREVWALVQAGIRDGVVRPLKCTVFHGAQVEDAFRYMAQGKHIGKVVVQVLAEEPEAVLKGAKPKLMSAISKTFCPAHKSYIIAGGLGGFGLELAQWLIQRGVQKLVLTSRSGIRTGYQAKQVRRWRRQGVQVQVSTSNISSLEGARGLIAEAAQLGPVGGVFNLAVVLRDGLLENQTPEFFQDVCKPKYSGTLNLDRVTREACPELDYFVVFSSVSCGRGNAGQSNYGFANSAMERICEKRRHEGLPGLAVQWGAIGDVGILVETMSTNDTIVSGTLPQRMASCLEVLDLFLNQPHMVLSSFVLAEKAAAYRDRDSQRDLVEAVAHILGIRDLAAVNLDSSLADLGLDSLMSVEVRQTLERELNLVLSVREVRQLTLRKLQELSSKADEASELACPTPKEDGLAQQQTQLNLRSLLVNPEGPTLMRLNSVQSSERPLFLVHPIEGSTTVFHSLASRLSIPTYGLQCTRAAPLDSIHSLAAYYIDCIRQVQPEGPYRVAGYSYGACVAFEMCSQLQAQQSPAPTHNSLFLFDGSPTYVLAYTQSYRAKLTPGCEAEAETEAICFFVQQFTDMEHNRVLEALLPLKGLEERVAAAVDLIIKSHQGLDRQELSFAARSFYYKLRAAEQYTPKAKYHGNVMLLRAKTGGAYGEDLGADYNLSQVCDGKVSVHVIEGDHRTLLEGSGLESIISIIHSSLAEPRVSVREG

Cc1cccc([N+](=O)[O-])c1
inactive: [1] | [2] | [3] | [4] | [5] | [6] | [8]
active: [7] 50 µM

O=NN(c1ccccc1)c1ccccc1
active: [7] 25.9 µM
inactive: [9] | [1] | [2] | [3] | [4] | [5] | [6] | [8]

CO/C=C(/C(=O)OC)c1ccccc1COc1cccc(C(F)(F)F)n1
active: [9] 9.8 µM | [1] 9 µM | [3] 9.85 µM | [4] 50 µM | [5] 6.81 µM | [6] 20.9 µM | [7] 8.52 µM | [8] 18.8 µM

Clc1ccc(C(Cl)(Cl)Cl)cc1
inactive: [9] | [1] | [2] | [3] | [4] | [5] | [6] | [7] | [8]

COc1ccc(O)c(C(C)(C)C)c1
inactive: [9] | [1] | [2] | [3] | [5] | [6] | [7] | [8]

Oc1ccc(C(c2ccc(O)cc2)(C(F)(F)F)C(F)(F)F)cc1
inactive: [9] | [3] | [4]
active: [1] 90.7 µM | [2] 0.147 µM | [5] 89.2 µM | [6] 78.3 µM | [7] 50 µM | [8] 91.3 µM

CC(c1ccc(O)cc1)(c1ccc(O)cc1)c1ccc(O)cc1
active: [9] 91.1 µM | [1] 32.1 µM | [3] 50 µM | [4] 24.1 µM | [5] 50 µM | [6] 74.5 µM | [7] 15.8 µM | [8] 64.5 µM

O=C(O)C(F)(F)C(F)(F)C(F)(F)C(F)(F)C(F)(F)C(F)(F)C(F)(F)C(F)(F)F
active: [9] 69.2 µM | [1] 94.2 µM | [3] 79.9 µM | [4] 50 µM | [5] 85 µM | [6] 79.7 µM
inactive: [7] | [8]

CCCCCCOC(=O)c1ccccc1C(=O)OCCCCCC
inactive: [9] | [1] | [3] | [4] | [5] | [6] | [8]
active: [7] 50 µM

C1CC2OC2CC1C1CO1 (configuration not stated)
inactive: [9] | [1] | [3] | [5] | [6] | [7] | [8]

ClC1=C(Cl)[C@]2(Cl)[C@@H]3[C@@H]4C[C@@H]([C@H]5O[C@@H]45)[C@@H]3[C@@]1(Cl)C2(Cl)Cl
active: [7] 28.3 µM
inactive: [9] | [1] | [2] | [3] | [4] | [5] | [6] | [8]

CCOC(=O)C(O)(c1ccc(Cl)cc1)c1ccc(Cl)cc1
inactive: [9] | [1] | [2] | [3] | [4] | [5] | [6] | [8]
active: [7] 47.1 µM

Cc1ccccc1O
inactive: [9] | [1] | [2] | [3] | [4] | [5] | [6] | [7] | [8]

Nn1cnnc1
active: [7] 50 µM
inactive: [9] | [1] | [2] | [3] | [4] | [5] | [6] | [8]

CC(C)(c1ccccc1)c1ccc(O)cc1
inactive: [9] | [1] | [3] | [4] | [5] | [6] | [7]

c1ccc(-c2ccccc2)cc1
inactive: [1] | [2] | [3] | [4] | [5] | [6] | [7] | [8]

O=C(O)C(F)(F)C(F)(F)C(F)(F)C(F)(F)C(F)(F)F
active: [6] 2.34 µM | [7] 50 µM
inactive: [9] | [1] | [2] | [3] | [4] | [5] | [8]
